Experiment [1] concerns the target Albumin (Bos taurus) (UniProt P02769). As to the kind of experiment: compounds binding labelled BSA control protein – biochemical, small-molecule microarray, Alexa647 label, 635/667 nm fluorescence, artefact control for SMM control protein annotation, profiling panel (AID 1118).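 Further: score merges 667 nm emission intensity and signal-to-noise per printed compound spot.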 Particulars: BSA-A647 binding, fluorescence 635 nm, higher = more signal.
The nature of experiment [2]: probe aXIP binding to arrayed compounds – biochemical, NeuroSMM set, 635/667 nm fluorescence, primary screen (AID 1119).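 Further: probe is the protein aXip251-270 applied at 1 µg/mL to compound-printed slides; binding of probe to printed compounds measured as 667 nm fluorescence plus signal to noise.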 Particulars: small-molecule microarray, higher = more signal, called active from +8 up or from −8 down.
Experiment [3] in a line: probe aNOTCH3 binding on compound microarray – biochemical, small-molecule microarray, 635/667 nm fluorescence, primary screen (AID 1120).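 Further: probe is a biotin-tagged antibody raised against NOTCH3 rather than NOTCH3 protein; score merges spot fluorescence near 667 nm with spot signal to noise.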 Particulars: higher = more signal.
Experiment [4] is described as follows: probe aNOTCH2 binding on compound microarray – biochemical, small-molecule microarray, 635/667 nm fluorescence, primary screen (AID 1121).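 Further: score merges feature fluorescence read at 667 nm with its signal to noise.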 Particulars: higher = more signal.
Experiment [5] deals with Carbonic anhydrase 2 (Homo sapiens) (UniProt P00918). As to the kind of experiment: compounds binding carbonic anhydrase 2 – biochemical, small-molecule microarray, Alexa647-labelled CAII, profiling panel (AID 1122). Particulars: CAII-A647 binding fluorescence, higher = more signal.
Experiment [6] in a line: COS7 lysate on small-molecule microarray, probe aHis, 635 nm (AID 1123).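 Further: z-score combines 667nm fluorescence intensity with signal-to-noise per printed compound spot.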 Particulars: COS7 cell lysate, fluorescence, higher = more signal.
Experiment [7] in a line: probe aLAP1 signal on lysate-treated microarray – cell lysate, small-molecule microarray, COS7 lysate, primary screen (AID 1124).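 Further: lysate comes from COS7 cells expressing LAP1 and is applied at 0.3 µg/mL; score merges spot fluorescence near 667 nm with signal-to-noise over triplicate slides.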 The following applies: probe aLAP1, fluorescence, higher = more signal.
For experiment [8], the system named is Sam68 (KHDRBS1). Briefly: compounds binding KHDRBS1 protein – biochemical, small-molecule microarray, 635 nm fluorescence, primary screen (AID 1125).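 Further: score merges 667 nm channel intensity with signal to noise over triplicate slides.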 Particulars: higher = more signal.
For experiment [9], the system named is Chordin-like protein 2 (CHRDL2). Briefly: compounds binding chordin-like 2 – biochemical, small-molecule microarray, 635 nm fluorescence, primary screen (AID 1126).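 Further: printed compound slides probed with Chrdl2 protein at 4 µg/mL for 1 h at 4 C; score merges 667 nm emission intensity with signal to noise over three replicate slides.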 Particulars: fluorescence 635 nm, higher = more signal.
The target in experiment [10] is Concanavalin-A (Canavalia ensiformis) (UniProt P02866). Briefly: compounds binding concanavalin A lectin – biochemical, small-molecule microarray, Alexa647 label, 635 nm, artefact control for SMM control protein annotation, primary screen (AID 1127).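 Further: z combines 667 nm emission intensity with signal-to-noise across three replicate slides.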 Particulars: ConA-A647 binding fluorescence, higher = more signal.
Experiment [11] in a line: compounds binding Alexa647 anti-His antibody – biochemical, small-molecule microarray, 635 nm fluorescence, artefact control for SMM control protein annotation, primary screen (AID 1128).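 Further: score merges feature fluorescence with signal-to-noise for each printed compound spot.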 The following applies: higher = more signal.
Experiment [12] has as its system Human papillomavirus type 1a E7 protein (residues 1-88). As to the kind of experiment: HPV1a E7 small-molecule binders, primary screen, biochemical, small-molecule microarray, residues 1-88, 635 nm (AID 1129). The following applies: small-molecule microarray binding, fluorescence 635 nm; higher = more signal.
Experiment [13] deals with Focal adhesion kinase 1 (Homo sapiens) (UniProt Q05397). Briefly: PTK2 protein binding on printed compound slides – biochemical, small-molecule microarray, 635/667 nm fluorescence, BSA, DTT, primary screen (AID 1130).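 Further: composite of spot emission at 667 nm and signal to noise over triplicate slides.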 The following applies: 635 nm fluorescence, higher = more signal.
The test system of experiment [14] is Fibrinogen (Alexa647-labelled). Briefly: Alexa647-fibrinogen binding to printed small molecules – biochemical, small-molecule microarray, 635/667 nm fluorescence, artefact control for SMM control-protein annotation, profiling panel (AID 1131).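 Further: z-score merges 667 nm fluorescence with per-spot signal-to-noise over triplicate slides.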 The following applies: fibrinogen-A647 binding fluorescence, higher = more signal.
Experiment [15] concerns the target Follistatin (Homo sapiens) (UniProt P19883). Briefly: FST protein binding to printed compounds – biochemical, small-molecule microarray, 635/667 nm fluorescence, primary screen (AID 1132). Particulars: 635 nm fluorescence, higher = more signal.
Experiment [16] concerns the target Fibroblast growth factor 2 (Homo sapiens) (UniProt P09038). As to the kind of experiment: basic fibroblast growth factor binding to printed compounds – biochemical, small-molecule microarray, 635/667 nm fluorescence, primary screen (AID 1133). Particulars: FGF2, fluorescence 635/667, higher = more signal.
Experiment [17] in a line: JC-1 mitochondrial potential readout, lung cancer cells – cell-based, A549, JC-1 fluorescence, basal, 24 h, 100 nL, profiling panel (AID 1138).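 Further: A549 lung adenocarcinoma cells under basal conditions with no added stimulus; test concentration not given here.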 Particulars: higher = more signal.
Experiment [18] relates to Lefty1. As to the kind of experiment: Lefty1 protein binding to printed compounds – biochemical, small-molecule microarray, 635/667 nm fluorescence, primary screen (AID 1139). Particulars: fluorescence 635/667, higher = more signal.
Experiment [19] has as its system wheat germ agglutinin (Triticum aestivum), Alexa647-labelled. As to the kind of experiment: Alexa647-WGA lectin binding to printed small molecules – biochemical, small-molecule microarray, 635/667 nm fluorescence, artefact control for SMM control-protein annotation, profiling panel (AID 1140).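 Further: score merges 667 nm feature emission with signal to noise over triplicate slides.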 Particulars: WGA-A647 binding, 635 nm fluorescence, higher = more signal.

The target in experiment [20] is Luciferin 4-monooxygenase (Photinus pyralis) (UniProt P08659). As to the kind of experiment: inhibition of purified Photinus pyralis luciferase – biochemical, luminescence, purified enzyme, 2006 set, primary screen (AID 1141).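 Further: cell-free assay with purified firefly luciferase at 100 ng per well in PBS; test concentration not given here.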 The following applies: purified firefly luciferase, SteadyGlo luminescence, 30 min; higher = more signal, called active from +8 up or from −8 down.

Active and inactive are the calls of the source.

Sequence of Albumin (Bos taurus) (P02769 whole entry, looked up): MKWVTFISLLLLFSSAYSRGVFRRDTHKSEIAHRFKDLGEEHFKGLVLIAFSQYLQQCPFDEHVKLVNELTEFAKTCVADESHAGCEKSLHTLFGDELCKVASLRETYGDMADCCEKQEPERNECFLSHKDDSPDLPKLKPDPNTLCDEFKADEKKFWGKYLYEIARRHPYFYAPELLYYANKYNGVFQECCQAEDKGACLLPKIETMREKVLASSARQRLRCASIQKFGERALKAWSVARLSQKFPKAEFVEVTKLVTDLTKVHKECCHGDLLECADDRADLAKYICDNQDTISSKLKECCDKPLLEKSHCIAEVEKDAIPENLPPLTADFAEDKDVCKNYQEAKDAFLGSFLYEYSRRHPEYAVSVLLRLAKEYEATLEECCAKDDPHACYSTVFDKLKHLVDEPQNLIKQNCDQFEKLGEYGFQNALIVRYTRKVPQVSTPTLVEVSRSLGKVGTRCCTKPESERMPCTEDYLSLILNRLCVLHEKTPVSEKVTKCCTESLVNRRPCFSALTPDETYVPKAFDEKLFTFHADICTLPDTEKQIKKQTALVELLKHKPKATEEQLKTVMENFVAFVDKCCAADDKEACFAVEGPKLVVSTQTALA
Sequence of Follistatin (Homo sapiens) (P19883 whole entry, looked up): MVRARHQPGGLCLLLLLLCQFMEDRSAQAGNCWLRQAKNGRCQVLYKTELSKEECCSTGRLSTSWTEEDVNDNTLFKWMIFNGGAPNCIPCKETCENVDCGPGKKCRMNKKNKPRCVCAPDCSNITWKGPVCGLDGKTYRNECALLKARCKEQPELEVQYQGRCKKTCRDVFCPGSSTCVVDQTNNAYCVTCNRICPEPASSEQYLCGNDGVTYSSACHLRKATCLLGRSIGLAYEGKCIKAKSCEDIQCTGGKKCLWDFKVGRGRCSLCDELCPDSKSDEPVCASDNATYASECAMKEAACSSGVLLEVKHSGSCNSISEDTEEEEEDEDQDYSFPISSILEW
Sequence of Focal adhesion kinase 1 (Homo sapiens) (Q05397 whole entry, looked up): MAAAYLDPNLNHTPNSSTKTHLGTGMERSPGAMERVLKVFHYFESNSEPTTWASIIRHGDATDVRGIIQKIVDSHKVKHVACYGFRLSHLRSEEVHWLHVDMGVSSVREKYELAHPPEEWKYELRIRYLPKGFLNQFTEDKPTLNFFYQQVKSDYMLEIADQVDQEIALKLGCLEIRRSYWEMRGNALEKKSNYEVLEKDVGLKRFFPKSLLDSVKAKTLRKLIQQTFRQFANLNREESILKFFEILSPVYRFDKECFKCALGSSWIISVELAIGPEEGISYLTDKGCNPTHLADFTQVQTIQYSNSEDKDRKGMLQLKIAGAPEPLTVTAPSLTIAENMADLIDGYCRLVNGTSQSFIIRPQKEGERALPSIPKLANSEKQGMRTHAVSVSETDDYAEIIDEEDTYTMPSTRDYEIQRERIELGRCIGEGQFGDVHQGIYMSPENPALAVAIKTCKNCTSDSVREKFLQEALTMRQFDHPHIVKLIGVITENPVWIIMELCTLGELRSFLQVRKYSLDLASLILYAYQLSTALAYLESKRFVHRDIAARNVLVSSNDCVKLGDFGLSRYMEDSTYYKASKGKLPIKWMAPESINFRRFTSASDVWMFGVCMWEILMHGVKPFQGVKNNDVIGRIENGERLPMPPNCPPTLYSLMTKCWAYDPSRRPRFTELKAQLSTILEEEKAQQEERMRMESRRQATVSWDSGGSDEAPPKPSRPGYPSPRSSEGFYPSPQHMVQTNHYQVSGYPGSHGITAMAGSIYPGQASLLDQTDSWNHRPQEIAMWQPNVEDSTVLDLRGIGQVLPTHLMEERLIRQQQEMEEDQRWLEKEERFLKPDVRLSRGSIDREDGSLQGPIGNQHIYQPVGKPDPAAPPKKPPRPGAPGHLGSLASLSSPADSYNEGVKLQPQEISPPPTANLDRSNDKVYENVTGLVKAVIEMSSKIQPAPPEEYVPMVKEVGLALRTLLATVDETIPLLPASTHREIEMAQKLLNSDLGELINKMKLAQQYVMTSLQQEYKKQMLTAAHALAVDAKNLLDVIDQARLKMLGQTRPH
Sequence of Fibroblast growth factor 2 (Homo sapiens) (P09038 whole entry, looked up): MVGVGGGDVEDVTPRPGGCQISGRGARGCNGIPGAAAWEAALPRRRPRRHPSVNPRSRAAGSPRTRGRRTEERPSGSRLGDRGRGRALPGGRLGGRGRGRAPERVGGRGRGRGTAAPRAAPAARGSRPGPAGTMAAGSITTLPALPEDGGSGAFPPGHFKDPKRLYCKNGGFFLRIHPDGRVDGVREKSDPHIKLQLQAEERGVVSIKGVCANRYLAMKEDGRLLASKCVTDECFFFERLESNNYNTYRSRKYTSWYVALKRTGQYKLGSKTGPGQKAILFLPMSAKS
Sequence of Concanavalin-A (Canavalia ensiformis) (P02866 whole entry, looked up): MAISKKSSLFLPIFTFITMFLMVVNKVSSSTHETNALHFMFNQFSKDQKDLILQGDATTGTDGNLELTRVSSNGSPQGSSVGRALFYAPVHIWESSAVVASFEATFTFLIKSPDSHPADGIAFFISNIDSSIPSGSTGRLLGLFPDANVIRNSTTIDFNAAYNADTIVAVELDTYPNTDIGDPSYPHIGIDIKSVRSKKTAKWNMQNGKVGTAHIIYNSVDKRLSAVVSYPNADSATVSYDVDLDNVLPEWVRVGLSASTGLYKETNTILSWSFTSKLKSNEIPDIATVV
Sequence of Luciferin 4-monooxygenase (Photinus pyralis) (P08659 whole entry, looked up): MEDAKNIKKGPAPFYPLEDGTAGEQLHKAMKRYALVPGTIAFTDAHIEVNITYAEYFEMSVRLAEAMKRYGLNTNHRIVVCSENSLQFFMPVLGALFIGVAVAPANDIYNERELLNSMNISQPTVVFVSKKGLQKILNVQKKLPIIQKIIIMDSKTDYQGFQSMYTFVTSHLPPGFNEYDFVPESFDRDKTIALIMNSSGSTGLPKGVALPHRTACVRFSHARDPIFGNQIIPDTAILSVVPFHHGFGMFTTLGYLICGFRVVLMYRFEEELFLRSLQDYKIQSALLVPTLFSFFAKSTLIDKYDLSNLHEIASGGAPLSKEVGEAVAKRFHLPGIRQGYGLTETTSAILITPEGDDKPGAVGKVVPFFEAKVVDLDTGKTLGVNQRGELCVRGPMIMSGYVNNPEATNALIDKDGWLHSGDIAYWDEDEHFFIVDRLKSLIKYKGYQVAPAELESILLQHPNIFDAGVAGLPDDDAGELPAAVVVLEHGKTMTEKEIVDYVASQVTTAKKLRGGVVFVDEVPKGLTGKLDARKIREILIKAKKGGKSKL

Take `CCOC(=O)C=Cc1cc(F)ccc1O`: the composite z-score in experiment [1] was -0.0584; in experiment [3], -0.0324; in experiment [4] it was -0.0995; in [5] it was 0.384; in experiment [6], 0.149; in [7], 0.0926. Besides, the composite z-score was 0.161 in [8]; 0.133 in [9]; 0.126 in [10]; 0.354 in experiment [11]; -0.166 in experiment [12]; 0.727 in experiment [13]. The composite z-score in experiment [14] was -0.333; in [15] it was 0.0875; in experiment [16] it was 0.0013; in experiment [18] it was -0.471; in experiment [19], 0.0203. Besides, the composite Z-score in experiment [2] was -0.276 (inactive). The z-score in [17] is -1.8; in experiment [20], 0.701 (inactive).

For the compound `C=C[C@H](C)[C@H](OC(=O)Nc1ccc(OC)cc1)c1ccc(OCCO)cc1`, the composite z-score is -0.381 in experiment [1]; -0.279 in experiment [3]; -0.209 in experiment [4]; 0.464 in experiment [5]; 0.718 in experiment [6]; 0.434 in [7]. In addition, the composite z-score is -0.321 in experiment [8]; -1.18 in experiment [9]; -1.35 in experiment [10]; -0.489 in experiment [11]; -0.653 in [12]; 0.0457 in experiment [13]. The composite z-score was -0.909 in [14]; -0.617 in experiment [15]; -0.0943 in experiment [16]; -0.431 in [18]; -0.647 in experiment [19]. Further, the composite Z-score in [2] was 0.838 (inactive). Further, the z-score was 0.927 in experiment [17] and -6.74 (inactive) in [20].

Take `Cc1ccccc1C(O)C1C=CC2C(=O)N(c3ccccc3)C(=O)C2N1Nc1ccc([N+](=O)[O-])cc1` (stereo not given): the composite z-score in [1] is 0.84; in experiment [3] it was 0.116; in experiment [4], -0.0796; in experiment [5], 0.684; in [6], 2.73; in [7], 1.03. For the same compound, the composite z-score in experiment [8] is 1.3; in [9] it was -0.051; in experiment [10], 1.14; in experiment [11], 1.48; in experiment [12], 1.21; in experiment [13], 0.533. Besides, the composite z-score in experiment [14] is 1.01; in [15], 1.23; in [16], 1.06; in [18], 0.0122; in experiment [19], 0.515. For the same compound, the composite Z-score in experiment [2] is 1.19 (inactive). Besides, the z-score in experiment [17] was -0.752; in experiment [20], 1.18 (inactive).

As for `C=CCC(OC(C)=O)[C@@H]1[C@@H](N(Cc2cccc3ccccc23)C(=O)c2cccc3ccccc23)c2cc(OCCCO)ccc2N1C(=O)c1ccc2ccccc2c1` (stereo not given in full), the composite z-score in experiment [1] is 0.0949; in experiment [3] it was 0.0676; in experiment [4] it was -0.0883; in experiment [5], 0.206; in [6] it was -0.203; in experiment [7] it was -0.225. Also, the composite z-score was -0.047 in experiment [8]; 0.0526 in experiment [9]; -0.0264 in experiment [10]; 0.279 in [11]; 0.18 in [12]; -0.0836 in experiment [13]. Moreover, the composite z-score in [14] is 0.0439; in [15], 1.14; in experiment [16], 0.061; in [18] it was 0.11; in experiment [19] it was -0.223. For the same compound, the composite Z-score in [2] is 0.128 (inactive). Also, the z-score in experiment [17] was -0.348; in [20], 1.48 (inactive).

Turning to `CC(C)c1ccc(NN2C(C(O)Cc3ccccc3)C=CC3C(=O)N(c4ccccc4)C(=O)C32)cc1` (stereo not given), the composite z-score worked out at 0.999 in experiment [1]; 0.428 in experiment [3]; 0.0383 in experiment [4]; 0.751 in experiment [5]; 2.65 in experiment [6]; 0.0643 in [7]. Further, the composite z-score in experiment [8] was 1.31; in experiment [9], -0.209; in [10] it was 1.14; in experiment [11], 0.829; in experiment [12], 1.11; in [13] it was 1.16. The composite z-score was 0.958 in [14]; 1.28 in [15]; -0.0551 in experiment [16]; 0.441 in experiment [18]; 0.797 in experiment [19]. Further, the composite Z-score in [2] was 0.221 (inactive). Besides, the z-score is -1.24 in [17] and -0.959 (inactive) in experiment [20].

As for `C=CCC(OC(C)=O)[C@@H]1[C@@H](N(Cc2ccc(-c3ccccc3)cc2)C(=O)c2ccc(C)cc2)c2cc(OCCCO)ccc2N1C(=O)Cc1ccc2ccccc2c1` (stereo not given in full), the composite z-score was 0.233 in experiment [1]; -0.0362 in experiment [3]; -0.159 in experiment [4]; -0.14 in experiment [5]; 0.772 in experiment [6]; -0.0769 in experiment [7]. Moreover, the composite z-score in [8] is -0.106; in [9] it was 0.248; in experiment [10], 0.202; in experiment [11], 0.0102; in experiment [12] it was -0.823; in experiment [13], -0.0958. In addition, the composite z-score is 0.0701 in experiment [14]; 0.37 in experiment [15]; -0.154 in experiment [16]; 0.293 in experiment [18]; 0.0607 in [19]. In experiment [2], the composite Z-score was -0.645 (inactive). For the same compound, the z-score in [17] is 3.13; in [20], -2.19 (inactive).

Consider `CCCCCN1CC=CC23O[C@@H]4C=CCOC(=O)[C@@H]4[C@H]2C(=O)N(CCO)[C@@H]3C1=O` (stereo not given in full), for which the composite z-score is -0.141 in experiment [1]; -0.221 in experiment [3]; -0.14 in experiment [4]; 0.907 in experiment [5]; 1.28 in [6]; -0.0117 in [7]. Also, the composite z-score in experiment [8] was -0.263; in [9] it was -1.33; in [10], -0.502; in experiment [11], 1.58; in experiment [12], -0.22; in experiment [13], 0.0763. Also, the composite z-score in experiment [14] was -1.05; in experiment [15] it was -0.693; in experiment [16] it was -0.903; in experiment [18] it was -0.306; in [19], -0.324. For the same compound, in experiment [2], the composite Z-score was 0.403 (inactive). Further, the z-score in experiment [17] was -0.222; in [20] it was 0.056 (inactive).

For `COC(=O)C1N=C(c2ccc(OCCCO)cc2)N(c2ccccc2)O1` (stereo not given), the composite z-score in [1] was 0.878; in experiment [3] it was 0.187; in [4] it was -0.0073; in experiment [5], 0.403; in [6] it was 1.1; in [7], 0.382. The composite z-score in experiment [8] is 1.14; in experiment [9] it was 0.236; in experiment [10], 1.11; in experiment [11], 1.91; in [12], 1.15; in experiment [13] it was -0.0976. The composite z-score came out at 0.992 in [14]; 1.33 in experiment [15]; 1.76 in experiment [16]; 0.156 in experiment [18]; 1.29 in experiment [19]. In addition, in experiment [2], the composite Z-score was 0.608 (inactive). For the same compound, the z-score was 1.8 in [17] and -7.36 (inactive) in experiment [20].

Take `CC1(C)C(=O)C(c2ccccc2)=C2CN3C(=O)N(CCc4ccccc4)C(=O)C3(Cc3ccc(F)cc3)C=C21` (stereo not given): the composite z-score in experiment [1] came to 0.471; in [3], 0.781; in experiment [4], 0.246; in experiment [5] it was 0.0225; in experiment [6], 1.39; in experiment [7] it was 0.155. The composite z-score is 0.222 in experiment [8]; -1.21 in [9]; 0.477 in experiment [10]; 1.47 in experiment [11]; 0.324 in experiment [12]; -0.104 in experiment [13]. Moreover, the composite z-score in experiment [14] is -0.402; in experiment [15], 0.0178; in [16], -0.979; in experiment [18], -0.784; in experiment [19], 0.432. Moreover, the composite Z-score in experiment [2] was 0.0294 (inactive). The figures for the z-score in experiment [17] and in experiment [20] were -0.593 and 0.907 (inactive), respectively.
